# According to PubChem BioAssay AID624354 (Sanford-Burnham Center for Chemical Genomics, 2012):
# Out of some 360,000 compounds screened, about 3,800 (1.1%) were called active. For the sample, actives were picked, then their nearest neighbours and some compounds at random. Unmarked numbers belong to inactive results.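 How the source made its calls: active means compounds causing at least 50% loss of cell viability in the single-dose screen, relative to plate controls; inactive means the rest.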
# Test: TRAIL-exposed caspase-8 expressing cell killing – NB7+C8 cells, ATPlite luminescence, TRAIL sensitizer project, primary screen (AID 624354)
# Conditions: at 10 µM, active compounds read high
row,SMILES,"inhibition (viability loss, TRAIL sensitization)"
1,O=C(Nc1cccc(C(F)(F)F)c1)c1ccc(N2CCNCC2)c([N+](=O)[O-])c1,35.7%
2,COC(C)(C)[C@]12CC(O)(C(C)C)ON1[C@H]1CCCCC1N2O (some centres not stated),-21.2%
3,CCN1CCC2(CCN(Cc3cn[nH]c3-c3ccc(OC)c(F)c3)C2)C1 (configuration not stated),-3.56%
4,O=C(Nc1nc2ccccc2s1)c1ccc2c(c1)OCO2,74.6% (active)
5,CN1C(=O)[C@H]2[C@@H](/C=C/c3ccccc3)N3C(=O)CN(Cc4ccc(-c5ccccc5)cc4)C(=O)[C@@]3(C)[C@H]2C1=O,7.89%
6,Cn1c(SCC(=O)Nc2ccc(Br)cc2F)nnc1-c1ccco1,-0.204%
7,COc1ccc(-c2cn3ccc(C)cc3n2)cc1,87.1% (active)
8,CCc1ccc2oc(-c3ccc(N)cc3)nc2c1,74.9% (active)
9,CN(c1ccc2nc3ccccc3c(=O)n2n1)C1CCCCC1,91.9% (active)
10,O=C1c2ccccc2C(c2nc3ccccc3[nH]2)N1c1ccccc1 (configuration not stated),-17.6%
11,CS(=O)(=O)c1ccc2c(c1)SC1=NC(=O)/C(=C/c3ccco3)C(=N)N12,11.3%
12,Cc1cc(OC(=O)c2ccccc2Cl)ccc1N1C(=O)CCC1=O,7.7%
13,COCCN(C(=O)CSCc1ccc(C)cc1)c1c(N)n(CC(C)C)c(=O)[nH]c1=O,-0.426%
14,Cc1c(Nc2nc3ccccc3nc2NS(=O)(=O)c2cccs2)c(=O)n(-c2ccccc2)n1C,-7.01%
15,Cn1nc(C(C)(C)C)c(NC(=O)c2sccc2Cl)c1C(C)(C)C,15.6%
16,COc1ccc(-c2cc3nc(NCCOc4ccccc4)ccn3n2)cc1,2.79%
17,COC(=O)[C@]12CCCCC=C1N(Cc1cccc3ccccc13)C(=O)[C@H](CC(=O)N1CCOCC1)C2,-17.8%
18,COc1cccc(/C=C/C(=O)Nc2ccc3c(c2)OCCO3)c1,64.9% (active)
19,COc1ccc(CCNCC(O)Cn2ccc3ccccc32)cc1OC (configuration not stated),-3.08%
20,CCC(=O)Nc1ccc(S(=O)(=O)Nc2c(NC)c3ccccc3oc2=O)cc1,1.26%
21,CCCC(O)(CCC)C(=O)NN(C(=O)CCl)c1cccc(C)c1,5.97%
22,Cc1cc(C(=O)NCCc2ccc(Cl)cc2)c(C)o1,-14.9%
23,CC1CC(C)CN(CC(=O)N2c3ccccc3CCc3ccccc32)C1 (configuration not stated),-22.2%

row,SMILES,"inhibition (viability loss, TRAIL sensitization)"
1,Cc1ccc(S(=O)(=O)NCC2CCC(C(=O)N3CCOCC3)CC2)cc1 (configuration not stated),-6.3%
2,Cc1cc(C)n2nc(C(=O)OCC(=O)N(C)CC(=O)Nc3ccc(F)cc3)nc2n1,2.14%
3,CCN(CC(=O)NC1CCS(=O)(=O)C1)c1nc(-c2cccnc2)nc2ccccc12 (configuration not stated),11.4%
4,COc1cccc(/C=N\NC(=O)C2=NNC(=O)C2C)c1O (configuration not stated),61.6% (active)
5,Cc1ccc(C)c(S(=O)(=O)N2CCN(c3ncnc4sccc34)CC2)c1,66.5% (active)
6,Cc1cccc(CC2(O)C(=O)Nc3ccccc32)n1 (configuration not stated),-8.54%
7,CN(C)C(=O)c1cccc(-c2cnc3c(NC=O)cc(-c4ccc(F)cc4)cn23)c1,16.1%
8,Cc1cc(O)ccc1NC1=CC(=O)CC(C)(C)C1,1.23%
9,Cc1nn(Cc2ccc(C(=O)N3N=C(C(F)F)CC3(O)C(F)F)cc2)c(C)c1[N+](=O)[O-] (configuration not stated),0.592%
10,C=CCNC(=O)c1ccc2c3n(nc2c1)-c1ccc(C)cc1CO3,47.7%
11,O=C(NCCO)C(=O)NCC(c1ccc2c(c1)OCO2)N1CCN(c2ccc(F)cc2)CC1 (configuration not stated),-13%
12,COC(=O)/C(=C\Nc1ccccc1)NC(=O)c1ccc(Cl)cc1Cl,10.1%
13,O=C(CCNC(=O)c1ccc(Br)cc1)Nc1cccc(S(=O)(=O)N2CCCCC2)c1,5.98%
14,C=C1C(=O)[C@]23C[C@H]1CCC2[C@@]1(C)C(C[C@@H]3O)[C@](C)(C(=O)O)CC[C@@H]1O (some centres not stated),25.6%
15,Cc1ccc(S(=O)(=O)N(CC(=O)Nc2cccc([N+](=O)[O-])c2)Cc2ccc(Cl)cc2)cc1,4.71%
16,CC(=O)Nc1ccc(C(=O)/C=C/c2ccc[nH]2)cc1,1.89%
17,Cc1ccc(-c2ccc(CN3C(C(C)C)C(=O)N(Cc4cn(CCC5OCCO5)nn4)CCS3(=O)=O)cc2)cc1 (configuration not stated),-2.12%
18,O=C(CSC(=S)N1CCOCC1)c1ccccc1,57.5% (active)
19,O=C(Cn1c2[n+](c3ccc(C(F)(F)F)cc31)CCCCC2)Nc1c(F)cccc1F,3.77%
20,COc1ccc(CNC(=O)COC(=O)c2sccc2C)cc1OC,-16.5%
21,COC(=O)Cc1[nH]n(-c2nc3ccccc3s2)c(=O)c1C(C)=Nc1ccc(OC)cc1,61.1% (active)
22,COc1ccc(Cl)cc1NC(=O)CN(C)C(=O)c1cn(-c2ccccc2)nc1-c1cccs1,21.4%
23,Cc1nc2ccc(S(=O)(=O)NCC(=O)NCCN3CCCCC3C)cc2s1 (configuration not stated),-1.47%

row,SMILES,"inhibition (viability loss, TRAIL sensitization)"
1,CC1(C(=O)NS(=O)(=O)C2CC2)CCCN(C(=O)CSc2ccccc2)C1 (configuration not stated),-10.3%
2,CC1C(=O)N(Cc2ccccc2)c2ccccc2N1C(=O)c1ccccc1 (configuration not stated),-0.863%
3,COc1ccc(C2=Nc3cc(C)ccc3OC2)cc1,58.6% (active)
4,O=C(COC(=O)c1c(Cl)cccc1Cl)Nc1cccc(S(=O)(=O)NC2=NCCCCC2)c1,-2%
5,COc1ccc(NC(=O)c2cc(=O)[nH]c3ccccc23)cc1S(=O)(=O)N1CCOCC1,-0.328%
6,CCOc1cc(N2CCOCC2)c(OCC)cc1NC(=O)C1=NN(c2cccc(C)c2)C(=O)CC1,3.1%
7,CCOC(=O)C(NS(=O)(=O)c1ccc(C)cc1)(C(F)(F)F)P(=O)(OCC(C)C)OCC(C)C (configuration not stated),27.5%
8,CC(C)(C)OC(=O)C[C@H]1C/C=C\C[C@@H](CC(=O)N[C@H](CO)Cc2ccccc2)C(=O)NC[C@@H](c2ccccc2)OC1=O,-2.43%
9,C(=N\Nc1ccc2ccccc2n1)/c1ccc2c(c1)OCO2,62.1% (active)
10,Cc1cccc(NS(=O)(=O)c2cccc(C(=O)NNC(=O)c3ccccc3O)c2)c1,24.7%
11,CNC(=S)N1CCC(NC(=O)C(Cc2ccc(F)cc2)NC(C)=O)CC1 (configuration not stated),-1.63%
12,O=C(NCc1ccc(Cl)cc1)c1cc2c(nc3sccn32)s1,0.401%
13,COc1ccc(C(=O)Nc2ccccc2C(=O)N/N=C/c2ccc(O)c(OC)c2)cc1,95.8% (active)
14,CCC(C)C(NC(=O)C1CCC(=O)N1C(=O)OCc1ccccc1)C(=O)NC(C(=O)N1CCCC1C(N)=O)C(C)CC (configuration not stated),1.84%
15,Cc1cc([N+](=O)[O-])ccc1NCc1cccc([N+](=O)[O-])c1,0.71%
16,O=C(COC(=O)c1ccco1)Nc1ccc(Cl)cn1,-1.44%
17,C[C@@H]1CN([C@@H](C)CO)C(=O)c2cc(NS(C)(=O)=O)ccc2O[C@@H](C)CCCCO[C@H]1CN(C)C(=O)Nc1ccc2c(c1)OCO2,-14.6%
18,O=C(CN1C(=O)c2ccccc2S1(=O)=O)N1CCc2ccccc21,61.8% (active)
19,CC(C)n1cnc2c(NCc3ccccc3)cc(OCC3CCN(C)CC3)cc21,54.6% (active)
20,CCCC(=O)Nc1ccc(C(=O)N/N=C/c2ccc[nH]2)cc1,93.8% (active)
21,O=c1ccn([C@@H]2O[C@H](CNS(=O)(=O)c3cc4ccccc4s3)[C@@H](O)[C@H]2O)c(=O)[nH]1,5.61%
22,CCOc1ccc(NC(=O)C2CCCN(C(=O)Nc3ccccc3)C2)cc1 (configuration not stated),-15.9%
23,CN1C(=O)c2ccccc2C(C(=O)NCCCN2CCCC2)C1c1c[nH]c2ccccc12 (configuration not stated),61.6% (active)

row,SMILES,"inhibition (viability loss, TRAIL sensitization)"
1,CCCN1C(=O)C(NC(C)=O)c2cc(OC)ccc21 (configuration not stated),-4.35%
2,O=c1c(-c2ccc(Cl)cc2)[n+]([O-])c2ccccc2n1OCc1nc2ccccc2[nH]1,-24.1%
3,CCN(CC(=O)Nc1c(F)cccc1F)C(=O)C1CCC1,-2.6%
4,COc1cc2nnn(-c3ccncc3)c2cc1OC,-16.3%
5,Cc1ccc2nc(-c3ccncc3)cc(C(=O)Nc3ccc(OC(F)F)cc3)c2c1,14.5%
6,Cc1nc(C(F)(F)F)ccc1C(=O)N1CCC1(C)C(=O)NS(=O)(=O)c1ccccc1 (configuration not stated),-0.681%
7,O=C(NNC(=O)c1ccccc1O)c1ccccc1O,59.8% (active)
8,CC1CCCC(NC(=O)c2cc(-c3ccncc3)nc3ccccc23)C1C (configuration not stated),11.9%
9,CN(C)S(=O)(=O)c1ccc(N2CCCC2=O)c([N+](=O)[O-])c1,4.63%
10,COc1ccc(NC(=O)c2ccc(OC)cc2)cc1,50.5% (active)
11,CCOc1ccc(C(C)=O)cc1COC(=O)CNC(=O)c1cccs1,-4.84%
12,Cc1sc2ncnc(N3CCC(C(=O)Nc4ccc(F)cc4Cl)CC3)c2c1C,13.1%
13,CCOc1ccc(N(CC(=O)NC2CCCCCC2)S(=O)(=O)c2c(C)[nH]c(=O)[nH]c2=O)cc1,11.6%
14,COc1cccc(-c2cc3nc(NCCOc4ccccc4Cl)n(C)c(=O)c3s2)c1,-1.03%
15,COCc1cc(=O)[nH]c2cc(NC(=O)C(F)(F)F)c(C)cc12,1.06%
16,Cc1c(C(=O)NCCN(C)C)oc2ccc(S(=O)(=O)N3CCCC3)cc12,-7.61%
17,COc1ccc(NS(=O)(=O)c2ccc(C)c(C(=O)N(C)Cc3ccc(OC)cc3OC)c2)cc1,17.8%
18,O=C(CN1CCCC1)Nc1sc2c(c1C(=O)Nc1ccccc1)CCCC2,20.1%
19,COCc1cc(=O)oc2cc(NS(=O)(=O)c3ccc(C)cc3)ccc12,2.58%
20,COc1ccc(CCNC(=O)CN(c2ccccc2)S(C)(=O)=O)cc1OC,-3.49%
21,Oc1ccc(/C=N/Nc2nc(-c3ccccc3F)nc3ccccc23)c(O)c1,60.2% (active)
22,CNC(=O)/C(=C\C=C\c1ccccc1)NC(=O)c1ccc([N+](=O)[O-])cc1,-5.87%
23,Cc1ccc(-n2cc3ccc([N+](=O)[O-])cc3n2)cc1,25.5%
